Source: PubChem BioAssay
Hits are enriched below; roughly 8% of the tested compounds scored in any of these assays.
HT1080 IDH1KD tx – kills HT-1080 cells with IDH1 knockdown; HT-1080 IDH1 knockdown viability, ATP luminescence, 48 h; hit rate 2% among 360,000; AID 686971; Potency, µM (titrated, usually from 46.1 µM), for the others: top-dose activity, negative = toxicity, hits mostly cytotoxic;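 further: 0% = DMSO wells and -100% = cell-free medium wells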
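Viability of IDH1-knockdown HT-1080 fibrosarcoma cells was assessed by CellTiter-Glo after 48 h at 37 °C with titrated compound; concentration-effect curves were classified by fit quality and response size.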
HT1080-NT tox – kills 2HG-producing HT-1080-NT fibrosarcoma cells | HT-1080-NT fibrosarcoma viability, CellTiter-Glo ATP luminescence, 48 h | Potency, µM (highest dose often 46.1 µM), without a hit: at the highest dose activity, negative = less viability, most hits filed as cytotoxic | hit rate 1.6% among 360,000 | AID 686970;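 further: NT is the 2HG producing partner of a matched IDH1 knockdown line; 0% = DMSO-treated cells and -100% = media-only wells without cells; nearly all actives have a fitted effect of over 55% in size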
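Viability of the 2HG-overproducing fibrosarcoma line after 48 hours of compound exposure at 37 degrees C was determined by luminescence with CellTiter-Glo, and concentration-effect curves were then fitted and categorized.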
KB-V1 cytotox – KB-V1 MDR subline cytotoxicity | hit rate 3.4% among 400,000 | Potency, µM (doses to about 46.1 µM), most hits filed as cytotoxic | AID 1347076 | KB-V1 MDR cells viability, CellTiter-Glo, 72 h; further: on the % scale 0 is the no-effect control and ±100 the full control effect; nearly all actives have a fitted effect of over 60% in size
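Luminescent ATP read-out (CellTiter-Glo, 10 min) measures survival of drug-selected KB-V1 MDR cells after 72 h, 37 degrees C compound exposure. Medium: phenol-red-free DMEM, 10% FBS. Values from fitted concentration-response curves.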
SW480 rerep – inducers of DNA re-replication in SW480 colon cancer cells | hit rate 1.8% among 340,000 | SW480 DNA re-replication, Hoechst DNA content imaging, 48 h | Potency, µM (highest dose often 46.1 µM), inactives show at the top dose re-replication activation, most hits filed as activators; further: % of control where 0% means no effect; nearly all actives have a fitted effect of over 55% in size
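First, 250 cells per well were seeded. Next, compound or vehicle (23 nL) was pinned in, plates sat 48 hr at 37 C. Finally Hoechst was added for 40 min before fluorescence scanning.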
MCF10A rereplic – DNA re-replication induction in MCF 10a cells; hit rate 2.9% among 350,000; Potency, µM (top dose mostly 46.1 µM), without a hit: at the top dose activity, positive = re-replication, most hits filed as activators; MCF 10A DNA re-replication, Hoechst nuclear intensity, 48 h; further: % of control where 0% means no effect; nearly all actives have a fitted effect of over 50% in size
KB-3-1 cytotox – KB-3-1 parental cell cytotoxicity; KB-3-1 viability, CellTiter-Glo ATP luminescence, 72 h; Potency, µM (top dose mostly 46.1 µM), actives largely listed as cytotoxic; hit rate 1.4% among 400,000; AID 1347075; further: on the % scale 0 is the no-effect control and ±100 the full control effect; nearly all actives have a fitted effect of over 60% in size
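Cytotoxicity measured as CellTiter-Glo luminescence after 72 h at 37 C. Compound titrations were pinned onto drug-naive KB-3-1 parental adenocarcinoma cells grown in DMEM with 10% FBS, and normalized data fitted to concentration-response curves.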
An asterisk follows results filed as active; i = inactive; ? = inconclusive; . = no result given; ! = not active in a repeat; [ ] = dose if it differs, or a comment. The call rests on the fitted dose curve; in most records, active means well fitted curve in the direction sought with a large enough effect; inconclusive means small, poorly fitted or top-dose-only effect, or another doubt; inactive means no such curve, though single readings can be large; an effect the other way counts as inactive or inconclusive. Potency means the concentration at half of the fitted maximal effect.

SMILES | HT1080 IDH1KD tx | HT1080-NT tox | KB-V1 cytotox | SW480 rerep | MCF10A rereplic | KB-3-1 cytotox
O=P(O)(O)COc1ccccc1O | 2.0% | 1.7% | i | 4.61µM* | ? | i
COc1cc(-c2ccc(N)c(OC)c2)ccc1N | -3.7% | -12.9% | i | -0.1% | -49.8% | i
Cc1ccccc1CN1Cc2cnnn2-c2ccccc2C1C#N (stereo unspecified) | 6.51µM* | 8.2µM* | ? | ? | 6.51µM* | ?
C[C@@]12CC[C@H]3[C@@H](CC[C@@H]4C[C@H]5S[C@H]5C[C@]43C)[C@H]1CC[C@H]2O | . | . | . | -0.7%[20.6 µM] | 10.2%[20.6 µM] | .
CN(Cc1ccccc1)C(=O)c1cccc(NC(=O)Cc2ccc([N+](=O)[O-])cc2)c1 | -24.3% | -5.6% | i | -8.7% | ? | i
NC(Cc1ccc(Cl)cc1)c1csc(Nc2ccccn2)n1 (stereo unspecified) | ? | 23.1µM* | i | . | . | i
O=c1[nH]c(=S)n(-c2cccc(Cl)c2)c(O)c1/C=N/N1CCOCC1 | -3.8% | -3.8% | i | 3.6% | 6.3% | i
Cn1c(=O)n(C)c2cc(CNCCc3ccccc3F)ccc21 | . | . | i | . | . | i
NC(Cc1ccc(F)cc1)c1csc(Nc2ccccn2)n1 (stereo unspecified) | 23.1µM* | ? | ? | . | . | i
COc1cc(-c2ccc(=O)[nH]n2)ccc1OC(F)F | -9.1% | 24.6% | 0.0517µM* | -2.6% | ? | 0.461µM*
O=C(O)c1cc[c]([Hg][Cl])cc1 | 18.4µM* | 16.4µM* | i | -1.7% | 12.6% | i
O=C1CN=C(c2ccccc2Cl)c2cc(Cl)ccc2N1Cc1cccc(Cl)c1 | . | . | 14.6µM* | . | . | ?
O=C1CN=C(c2ccccc2)c2cc(Cl)ccc2N1CC1CC1 | . | . | . | 5.0% | -0.8% | .
Cc1ccc(N2CCN(C(=O)c3cn(CC4CCCCC4)nn3)C(C)C2)cc1 (stereo unspecified) | ? | ? | ? | 21.2% | 20.6µM* | i
NC(Cc1ccccc1)c1csc(Nc2ccccn2)n1 (stereo unspecified) | ? | ? | i | . | . | i
O=[N+]([O-])/C=C/c1c(Cl)cccc1Cl | ? | ? | ? | 6.51µM* | 3.66µM* | ?
COc1cccc(Nc2nc(C(N)Cc3ccc(F)cc3)cs2)n1 (stereo unspecified) | 14.6µM* | 23.1µM* | ? | . | . | ?
N#CC1=C(N)Oc2c(c(=O)sc3ccccc23)C1c1cccnc1 (stereo unspecified) | 4.61µM* | 3.26µM* | i | 14.6µM* | 8.2µM* | ?
CCCCc1ccc(NC(=O)c2cccn(Cc3ccc(Cl)cc3)c2=O)cc1 | . | . | i | . | . | ?
C[C@]12CC[C@H](O)CC1=CCC1C2CC[C@@]2(C)C1C[C@@H](O)[C@@H]2O (stereo partly specified) | 2.8% | 3.7% | i | 3.8% | -0.3% | i
COc1ccc2c(c1)[nH]c1c(C)nccc12 | -6.6% | -0.4% | 23.1µM*! | ? | ? | ?
COCCCNC(=S)NCCCNc1nc2cc(C)cc(C)c2cc1C#N | -16.0% | -25.4% | i | 21.5% | ? | i
C1=CC2C3C=CC(C3)C2C1 (stereo unspecified) | 5.6% | 29.3% | i | ? | -10.5% | i
Cc1nccc2c1[nH]c1ccc(Br)cc12 | -20.0% | -21.4% | ? | -2.3% | 52.5% | i
Cc1ccc(S(=O)(=O)N2CCCCC2)cc1NC(=O)CN1CC=C(c2ccccc2)CC1 | 12.1% | 2.6% | 6.51µM* | -7.4% | ? | ?
O=C(CN1CC=C(c2ccccc2)CC1)Nc1cc(Cl)ccc1Cl | 7.8% | 5.2% | ? | 8.5% | 18.4µM* | i
CC(=O)C1C(N2CC2)CC2C3CC=C4CC(O)CCC4(C)C3CCC21C (stereo unspecified) | -6.0% | -24.8% | ? | 23.1µM* | 4.61µM* | ?
